Reference: the supplement of paper PMC11732987, “Enantioselective OTUD7B fragment discovery through chemoproteomics screening and high-throughput optimisation” (Communications Chemistry, 2025)
Values without a mark were called inactive.

Sequence of UniProt Q9UHP3 (Q9UHP3 whole entry): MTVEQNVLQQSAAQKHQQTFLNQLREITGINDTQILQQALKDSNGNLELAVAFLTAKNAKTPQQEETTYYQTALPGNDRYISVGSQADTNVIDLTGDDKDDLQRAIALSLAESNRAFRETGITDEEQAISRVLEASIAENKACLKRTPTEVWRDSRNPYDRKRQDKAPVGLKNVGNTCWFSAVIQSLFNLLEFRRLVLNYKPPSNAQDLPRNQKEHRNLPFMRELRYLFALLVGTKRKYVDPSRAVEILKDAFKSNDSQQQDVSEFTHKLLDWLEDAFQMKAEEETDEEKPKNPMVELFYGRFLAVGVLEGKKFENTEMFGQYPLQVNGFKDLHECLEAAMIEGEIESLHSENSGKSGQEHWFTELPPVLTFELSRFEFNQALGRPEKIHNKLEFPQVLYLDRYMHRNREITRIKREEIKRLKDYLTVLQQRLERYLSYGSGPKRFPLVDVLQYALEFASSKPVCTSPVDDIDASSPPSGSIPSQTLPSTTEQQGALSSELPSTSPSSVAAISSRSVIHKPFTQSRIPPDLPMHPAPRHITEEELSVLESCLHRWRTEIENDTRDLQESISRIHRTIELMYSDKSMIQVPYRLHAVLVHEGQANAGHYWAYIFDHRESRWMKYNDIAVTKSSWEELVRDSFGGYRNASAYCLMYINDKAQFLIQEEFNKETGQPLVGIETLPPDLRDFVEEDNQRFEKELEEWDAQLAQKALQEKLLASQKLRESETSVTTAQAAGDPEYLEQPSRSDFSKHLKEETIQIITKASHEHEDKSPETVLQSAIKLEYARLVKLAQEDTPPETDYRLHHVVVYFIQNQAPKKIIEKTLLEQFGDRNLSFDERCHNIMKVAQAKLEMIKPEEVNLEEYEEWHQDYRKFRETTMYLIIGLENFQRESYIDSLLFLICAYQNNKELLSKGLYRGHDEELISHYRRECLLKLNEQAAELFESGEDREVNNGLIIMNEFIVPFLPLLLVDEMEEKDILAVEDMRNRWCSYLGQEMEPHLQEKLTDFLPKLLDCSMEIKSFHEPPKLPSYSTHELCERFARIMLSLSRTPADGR
Sequence of UniProt Q9Y5T5 (Q9Y5T5 whole entry, looked up): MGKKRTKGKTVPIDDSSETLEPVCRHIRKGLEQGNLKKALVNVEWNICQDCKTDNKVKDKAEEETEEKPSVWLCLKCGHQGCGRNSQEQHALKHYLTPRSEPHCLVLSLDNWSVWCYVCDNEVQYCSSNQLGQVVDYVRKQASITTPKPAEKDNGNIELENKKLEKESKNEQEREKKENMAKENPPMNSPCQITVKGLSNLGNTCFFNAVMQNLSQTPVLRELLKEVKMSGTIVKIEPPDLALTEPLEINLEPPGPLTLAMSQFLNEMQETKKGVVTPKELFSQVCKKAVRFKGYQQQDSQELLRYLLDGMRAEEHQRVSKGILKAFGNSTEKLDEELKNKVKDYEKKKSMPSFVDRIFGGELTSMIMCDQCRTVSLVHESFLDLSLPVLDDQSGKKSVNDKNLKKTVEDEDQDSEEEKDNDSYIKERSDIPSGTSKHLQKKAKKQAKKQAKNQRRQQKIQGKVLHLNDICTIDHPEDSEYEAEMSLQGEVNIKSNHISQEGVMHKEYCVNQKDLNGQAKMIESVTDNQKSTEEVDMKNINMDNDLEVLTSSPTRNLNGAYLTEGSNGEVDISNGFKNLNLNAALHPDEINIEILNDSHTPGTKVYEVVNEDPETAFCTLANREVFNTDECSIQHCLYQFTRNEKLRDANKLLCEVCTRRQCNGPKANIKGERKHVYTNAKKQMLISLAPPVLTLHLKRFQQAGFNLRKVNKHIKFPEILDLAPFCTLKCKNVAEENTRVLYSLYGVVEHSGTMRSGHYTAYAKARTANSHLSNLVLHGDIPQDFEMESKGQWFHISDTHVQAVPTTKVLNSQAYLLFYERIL
Sequence of UniProt Q8TE49 (Q8TE49 whole entry): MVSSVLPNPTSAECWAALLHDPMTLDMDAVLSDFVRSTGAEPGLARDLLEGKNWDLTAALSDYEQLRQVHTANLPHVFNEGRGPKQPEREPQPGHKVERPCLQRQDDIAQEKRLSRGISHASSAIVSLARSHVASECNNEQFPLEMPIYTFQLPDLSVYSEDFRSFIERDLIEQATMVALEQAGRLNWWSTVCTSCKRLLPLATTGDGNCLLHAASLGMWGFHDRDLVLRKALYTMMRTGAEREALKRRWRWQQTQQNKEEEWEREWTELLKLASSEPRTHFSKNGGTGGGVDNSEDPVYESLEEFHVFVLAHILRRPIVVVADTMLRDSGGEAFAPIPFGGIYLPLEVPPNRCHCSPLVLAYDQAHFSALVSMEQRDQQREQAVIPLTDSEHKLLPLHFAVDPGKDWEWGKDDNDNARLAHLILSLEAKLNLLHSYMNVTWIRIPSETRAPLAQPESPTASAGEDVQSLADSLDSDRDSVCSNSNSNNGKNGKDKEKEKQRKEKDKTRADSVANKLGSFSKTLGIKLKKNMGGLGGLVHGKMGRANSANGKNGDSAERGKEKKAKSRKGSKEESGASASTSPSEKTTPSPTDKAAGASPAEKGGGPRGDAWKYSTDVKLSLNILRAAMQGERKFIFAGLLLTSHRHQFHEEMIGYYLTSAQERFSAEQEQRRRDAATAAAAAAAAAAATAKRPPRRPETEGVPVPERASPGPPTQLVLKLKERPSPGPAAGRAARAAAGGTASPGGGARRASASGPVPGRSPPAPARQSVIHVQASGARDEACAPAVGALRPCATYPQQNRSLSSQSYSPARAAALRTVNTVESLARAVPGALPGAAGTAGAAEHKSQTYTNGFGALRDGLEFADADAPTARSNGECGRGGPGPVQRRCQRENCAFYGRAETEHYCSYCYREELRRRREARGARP
Sequence of UniProt P62068 (P62068 whole entry): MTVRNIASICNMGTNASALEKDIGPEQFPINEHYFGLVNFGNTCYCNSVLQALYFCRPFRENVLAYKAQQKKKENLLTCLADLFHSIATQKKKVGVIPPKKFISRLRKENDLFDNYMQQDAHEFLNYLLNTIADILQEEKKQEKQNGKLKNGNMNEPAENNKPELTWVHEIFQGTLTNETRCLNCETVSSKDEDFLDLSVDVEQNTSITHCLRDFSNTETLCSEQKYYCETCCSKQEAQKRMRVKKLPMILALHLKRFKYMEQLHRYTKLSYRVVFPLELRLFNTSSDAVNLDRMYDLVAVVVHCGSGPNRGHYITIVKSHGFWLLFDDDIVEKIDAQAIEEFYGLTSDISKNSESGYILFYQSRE
Sequence of UniProt Q92905 (Q92905 whole entry, looked up): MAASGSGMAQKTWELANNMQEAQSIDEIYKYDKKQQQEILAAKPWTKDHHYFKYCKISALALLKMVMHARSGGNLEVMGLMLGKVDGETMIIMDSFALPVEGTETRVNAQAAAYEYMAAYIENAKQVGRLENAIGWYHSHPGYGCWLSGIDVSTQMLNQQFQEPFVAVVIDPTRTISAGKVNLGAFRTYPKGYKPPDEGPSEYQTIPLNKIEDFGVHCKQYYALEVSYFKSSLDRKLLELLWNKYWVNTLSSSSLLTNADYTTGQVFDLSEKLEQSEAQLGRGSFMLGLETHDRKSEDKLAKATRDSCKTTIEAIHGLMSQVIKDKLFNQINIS
Sequence of UniProt Q93009 (Q93009 whole entry, looked up): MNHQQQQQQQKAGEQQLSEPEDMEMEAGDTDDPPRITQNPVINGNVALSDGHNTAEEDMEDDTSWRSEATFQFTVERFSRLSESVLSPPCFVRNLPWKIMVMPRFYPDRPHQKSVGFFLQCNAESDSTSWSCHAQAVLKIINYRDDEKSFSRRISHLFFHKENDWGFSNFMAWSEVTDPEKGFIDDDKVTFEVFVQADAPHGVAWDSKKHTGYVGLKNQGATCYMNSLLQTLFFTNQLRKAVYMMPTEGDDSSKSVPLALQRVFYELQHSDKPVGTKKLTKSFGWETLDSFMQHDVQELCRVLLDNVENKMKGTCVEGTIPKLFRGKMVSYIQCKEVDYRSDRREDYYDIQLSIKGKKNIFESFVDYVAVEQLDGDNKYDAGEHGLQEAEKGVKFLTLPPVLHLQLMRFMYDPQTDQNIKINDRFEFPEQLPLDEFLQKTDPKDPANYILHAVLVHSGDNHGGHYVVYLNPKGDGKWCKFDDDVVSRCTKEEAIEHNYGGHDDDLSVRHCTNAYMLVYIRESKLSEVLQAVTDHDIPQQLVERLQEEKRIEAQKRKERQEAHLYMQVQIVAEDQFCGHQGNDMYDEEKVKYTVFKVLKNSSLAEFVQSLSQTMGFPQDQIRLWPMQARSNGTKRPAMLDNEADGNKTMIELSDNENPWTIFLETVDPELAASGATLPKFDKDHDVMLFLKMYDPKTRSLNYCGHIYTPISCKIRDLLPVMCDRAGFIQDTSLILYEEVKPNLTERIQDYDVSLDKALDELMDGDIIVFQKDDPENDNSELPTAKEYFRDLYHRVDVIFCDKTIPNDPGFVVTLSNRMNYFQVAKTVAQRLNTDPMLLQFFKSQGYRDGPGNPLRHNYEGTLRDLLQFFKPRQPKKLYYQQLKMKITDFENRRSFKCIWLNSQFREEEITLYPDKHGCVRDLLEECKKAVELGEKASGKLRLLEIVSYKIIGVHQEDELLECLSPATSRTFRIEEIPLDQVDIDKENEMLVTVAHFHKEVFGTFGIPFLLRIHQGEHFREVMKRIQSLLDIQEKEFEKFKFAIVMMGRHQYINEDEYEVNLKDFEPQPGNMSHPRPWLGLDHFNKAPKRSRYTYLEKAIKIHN
Sequence of UniProt Q9Y5K5 (Q9Y5K5 whole entry): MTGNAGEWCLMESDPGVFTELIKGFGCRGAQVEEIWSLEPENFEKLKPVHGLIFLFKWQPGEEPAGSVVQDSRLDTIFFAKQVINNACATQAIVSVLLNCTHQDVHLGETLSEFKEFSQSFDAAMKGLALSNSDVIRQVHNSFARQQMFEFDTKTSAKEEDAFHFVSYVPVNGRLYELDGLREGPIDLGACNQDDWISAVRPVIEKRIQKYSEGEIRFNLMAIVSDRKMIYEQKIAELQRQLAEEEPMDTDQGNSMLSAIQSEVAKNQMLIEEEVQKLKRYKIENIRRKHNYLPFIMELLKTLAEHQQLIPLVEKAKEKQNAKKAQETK

What follows are targets tested with COc1cccc(CN(C)C(=O)CCl)c1 (assay: log2 ratio of Biotin-Ahx-Ub-VS probe labelling (compound/DMSO); higher = less target engagement, active = hit call of the paper (q ≤ 0.05, log2 ratio ≤ -1)). Conditions: compound concentration: 50uM; treatment time: 3 h.
Method: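 Round 2 competitive ABPP in HEK293T lysate. Compounds were tested at 50 and 200 µM for 3 h, followed by Biotin-Ahx-Ub-VS enrichment and diaPASEF LC-MS/MS. Values are the average log2 ratio (compound/DMSO) from an unpaired t-test (n=3 treated, n=26 DMSO).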
In the case of UCHL5 (UniProt Q9Y5K5), the “log2 ratio of Biotin-Ahx-Ub-VS probe labelling” value (shortened to “log2 ratio”) is reported as -0.115.
For USP7 (UniProt Q93009), the “log2 ratio” value was -0.4.
In the case of UniProt Q8TE49, the “log2 ratio” value is reported as -0.097.
USP24 (UniProt Q9UPU5) was tested, and the “log2 ratio” value was 0.0304.
For USP25 (UniProt Q9UHP3), the “log2 ratio” value was -1.88 (active).
For USP46 (UniProt P62068), the “log2 ratio” value was -0.277.
In the case of USP16 (UniProt Q9Y5T5), the “log2 ratio” value is reported as 0.0263.
For COPS5 (UniProt Q92905), the “log2 ratio” value was -0.236.

Same assay, conditions: compound concentration: 200uM; treatment time: 3 h
For UCHL5 (UniProt Q9Y5K5), the “log2 ratio” value was -0.295.
For USP7 (UniProt Q93009), the “log2 ratio” value was -1.53 (active).
In the case of UniProt Q8TE49, the “log2 ratio” value is reported as -0.652.
USP24 (UniProt Q9UPU5) was tested, and the “log2 ratio” value was -0.88.
USP25 (UniProt Q9UHP3) was tested, and the “log2 ratio” value was -0.899.
For USP46 (UniProt P62068), the “log2 ratio” value was -0.261.
USP16 (UniProt Q9Y5T5) was tested, and the “log2 ratio” value was -0.213.
With COPS5 (UniProt Q92905) the “log2 ratio” value was -0.578.
